Results from PubChem BioAssay (Tox21).
“And” between values parts separate entries of the source, which are not always exact repeats. Identical values can stand only once. Results filed as inconclusive are left out. The source made the active and inactive calls. Unless noted, calls come from the whole dose curve; as a rule, active = well fitted curve in the direction sought with a large enough effect in the repeat runs; inconclusive = weak or mixed curves; inactive = no such curve, though single readings can be large; an effect the other way counts as inactive or inconclusive.

Legend:
[1] = qHTS assay to identify small molecule agonists of the hypoxia (HIF-1) signaling pathway (AID 1224846; active = well fitted activation curve with a large enough effect in the signal ratio in the repeat runs, not every such curve was filed as active; the % refers to the signal ratio)
How it was run: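 Beta-lactamase FRET read-out (CCF4-AM substrate) from ME-180 cells carrying an HRE-driven bla reporter, after 17 hrs compound exposure at 37C/5% CO2. Cells were seeded at 2,000 per well in 0.5% dialyzed FBS medium and preincubated 5 hrs.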

[2] = qHTS assay to identify small molecule agonists of H2AX - cell viability counter screen (AID 1224847; calls by dose curve; note: top concentration of the series differs between compounds; nearly all actives have a fitted effect of over 30% in size)
How it was run: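 Quantitative HTS viability measurement: CHO-K1 wild-type cells in serum (10% FBS) medium, short 3 hr drug exposure at 37C with 0.76% DMSO, CellTiter-Glo luminescent detection.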

[3] = qHTS RealTime-Glo MT Cell Viability Assay in HepG2 cells - 24 hour (AID 1224867); note: nearly all actives have a fitted effect of over 50% in size
How it was run: (§1)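 Compound treatment began 5 h after plating HepG2 cells (600/well) with NanoLuc luciferase and prosubstrate. Plates stayed at 37 C for 40 h; luminescence was captured at six time points, 0 h through 40 h.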

[4] = A CellTox Green Cytotoxicity Assay to monitor cytotoxicity in HEK293 cells - 0 hour (AID 1224869); note: nearly all actives have a fitted effect of over 50% in size
How it was run: (§2)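 Read-out: fluorescence of a cell-impermeant cyanine dye staining DNA of dead cells, proportional to cytotoxicity. HEK293, 600 cells/well with reagent, compound (23 nL DMSO) added after 5 h; reads at 0, 8, 16, 24, 32, 40 h.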

[5] = A CellTox Green Cytotoxicity Assay to monitor cytotoxicity in HEK293 cells - 40 hour (AID 1224871); note: nearly all actives have a fitted effect of over 45% in size
How it was run: as §2

[6] = qHTS RealTime-Glo MT Cell Viability Assay in HepG2 cells - 8 hour (AID 1224873); note: nearly all actives have a fitted effect of over 55% in size
How it was run: (§3)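 HepG2 cells mixed with RealTime-Glo MT reagents (NanoLuc plus cell-permeant prosubstrate) were seeded at 600 cells/well, incubated 5 h at 37 C/5% CO2, then pinned with compounds in DMSO; nonlytic luminescence tracked viability during 40 h treatment.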

[7] = A CellTox Green Cytotoxicity Assay to monitor cytotoxicity in HEK293 cells - 24 hour (AID 1224875); note: nearly all actives have a fitted effect of over 45% in size; note: potency is the fitted concentration of half-maximal effect
How it was run: as §2

[8] = A CellTox Green Cytotoxicity Assay to monitor cytotoxicity in HepG2 cells - 16 hour (AID 1224876); note: nearly all actives have a fitted effect of over 45% in size
How it was run: (§4)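 HepG2, 600 cells/well premixed w/ CellTox Green; 5 h settle, 37 C/5% CO2; pintool cpd add (DMSO); 37 C, 40 h; fluorescence read at 0, 8, 16, 24, 32, 40 h.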

[9] = qHTS RealTime-Glo MT Cell Viability Assay in HepG2 cells - 32 hour (AID 1224877); note: nearly all actives have a fitted effect of over 55% in size; note: potency is the fitted concentration of half-maximal effect
How it was run: as §1

[10] = A CellTox Green Cytotoxicity Assay to monitor cytotoxicity in HepG2 cells - 40 hour (AID 1224879); note: nearly all actives have a fitted effect of over 40% in size; note: potency is the fitted concentration of half-maximal effect
How it was run: as §4

[11] = qHTS assay to identify small molecule agonists of H2AX (AID 1224845; active = well fitted activation curve with a large enough effect in the signal ratio in the repeat runs, not every such curve was filed as active; the % refers to the signal ratio)
How it was run: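 Wild-type CHO-K1 cells plated overnight, then exposed 3 hr at 37C to compounds at 15 concentrations (0.76% DMSO). Lysed, then HTRF anti-pH2AX(S139)-cryptate/anti-H2AX-d2 detection after 24 hr at room temperature; emissions 665 and 620 nm.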

[12] = qHTS assay to identify small molecule antagonists of the estrogen related receptor (ERR) signaling pathway from Tox21 library (AID 1224848); note: nearly all actives have a fitted effect of over 50% in size; note: potency is the fitted concentration of half-maximal effect
How it was run: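 First, 2,000 ERR cells per well were plated and held 6 h at 37 C/5% CO2. Next, compounds in DMSO were pinned in and left 18 h at 37 C. Finally, ONE-Glo was added and luminescence read after 30 min at room temperature.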

[13] = qHTS RealTime-Glo MT Cell Viability Assay in HepG2 cells - 40 hour (AID 1224870); note: nearly all actives have a fitted effect of over 50% in size; note: potency is the fitted concentration of half-maximal effect
How it was run: as §3

[14] = A CellTox Green Cytotoxicity Assay to monitor cytotoxicity in HepG2 cells - 24 hour (AID 1224878); note: nearly all actives have a fitted effect of over 45% in size
How it was run: as §4

[15] = qHTS RealTime-Glo MT Cell Viability Assay in HEK293 cells - 0 hour (AID 1224880)
How it was run: (§5)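 Luminescence readout at each listed time point; HEK293, 600 cells/well, RealTime-Glo MT reagent added with cells; compounds pinned (23 nL in DMSO) after 5 h at 37 C; continuous culture at 37 C.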

[16] = qHTS assay to identify small molecule agonists of the estrogen related receptor (ERR) signaling pathway from Tox21 library (AID 1224849; calls by dose curve; note: nearly all actives have a fitted effect of over 15% in size); settings: ERR reporter cell line, ONE-Glo luciferase, 18 h; at 92.4 µM (top of the series) unless noted
How it was run: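 Luminescence readout (ONE-Glo, 30 min RT) after 18 h compound exposure at 37 C of NTP-supplied ERR reporter cells; cells were plated 6 h before compound addition by pin tool.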

[17] = qHTS RealTime-Glo MT Cell Viability Assay in HEK293 cells - 32 hour (AID 1224868); note: nearly all actives have a fitted effect of over 50% in size; note: potency is the fitted concentration of half-maximal effect
How it was run: (§6)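 Quantitative high-throughput screen of the Tox21 10K library in HEK293: cells and RealTime-Glo reagents plated together, compound added at 5 h, luminescence monitored through 40 h at 37 C.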

[18] = qHTS RealTime-Glo MT Cell Viability Assay in HEK293 cells - 16 hour (AID 1224872); note: nearly all actives have a fitted effect of over 50% in size; note: potency is the fitted concentration of half-maximal effect
How it was run: as §6

[19] = qHTS RealTime-Glo MT Cell Viability Assay in HEK293 cells - 40 hour (AID 1224874); settings: RealTime-Glo luminescence; max response: stronger effect = lower value; note: nearly all actives have a fitted effect of over 50% in size; note: potency is the fitted concentration of half-maximal effect
How it was run: as §5

[20] = qHTS assay to identify small molecule agonists of the hypoxia (HIF-1) signaling pathway - cell viability counter screen (AID 1224844; calls by dose curve; note: nearly all actives have a fitted effect of over 50% in size)
How it was run: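 CellTiter-Glo luminescence read-out, 30 min RT, taken in the same wells as the beta-lactamase HRE reporter assay; HRE-bla ME-180 cells, 0.5% dialyzed FBS, 17 hr compound treatment at 37C, 5% CO2.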
% is set by controls: 0 for no effect and ±100 for the full control effect.

CC1(C)CCC(C)(C)c2cc(NC(=O)c3ccc(C(=O)O)cc3)ccc21
inactive: outcome [1] | Potency [2] | Potency [3] | Potency [4] | Potency [5] | Potency [6] | Potency [7] | Potency [8] | Potency [9] | Potency [10]

C[C@H](CCC(=O)O)[C@H]1CC[C@H]2[C@@H]3[C@H](O)C[C@@H]4C[C@H](O)CC[C@]4(C)[C@H]3CC[C@]12C
inactive: Potency [11] | Potency [2] | Potency [12] | Potency [3] | Potency [4] | Potency [13] | Potency [6] | Potency [7] | Potency [8] | Potency [9] | Potency [14] | Potency [15]

CCCCCOC(=O)c1ccc(O)cc1
active: activity change, positive = activation [16] 37.7% | Potency [17] 44.2 µM | Potency [18] 44.2 µM | Potency [19] 44.2 µM | Potency [7] 49.6 µM
inactive: Potency [11] | Potency [12] | Potency [3] | Potency [4] | Potency [13] | Potency [6] | Potency [9] | Potency [15]

CC[C@]12CCCN3CCc4c(n(c5ccccc45)C(=O)C1)[C@@H]32
inactive: Potency [2] | activity change, positive = activation [16] -17.2% [at 42.5 µM] | Potency [3] | Potency [4] | Potency [13] | Potency [5] | Potency [6] | Potency [7] | Potency [8] | Potency [9] | Potency [14]
active: Potency [17] 4.77 µM | Potency [19] 4.25 µM | Potency [10] 6.74 µM

O=C1[C@H](CC[C@H](O)c2ccc(F)cc2)[C@@H](c2ccc(O)cc2)N1c1ccc(F)cc1
inactive: Potency [11] | outcome [1] | Potency [2] | activity change, positive = activation [16] -42.1% [at 42.5 µM] | Potency [3] | Potency [4] | Potency [13] | Potency [5] | Potency [6] | Potency [8] | Potency [9] | Potency [14] | Potency [15]
active: Potency [17] 19 µM | Potency [19] 19 µM

Nc1nc(N)c2nc(CNc3ccc(C(=O)N[C@@H](CCC(=O)O)C(=O)O)cc3)cnc2n1
inactive: Potency [20] | Potency [2] | activity change, positive = activation [16] -62.3% | Potency [3] | Potency [4] | Potency [13] | Potency [5] | Potency [18] | Potency [6] | Potency [8] | Potency [9] | Potency [14] | Potency [15]

O=[N+]([O-])c1cc[n+]([O-])cc1
inactive: Potency [20] | outcome [1] | Potency [4] | Potency [18] | Potency [6] | max response [19] -21.4% | Potency [7] | Potency [8] | Potency [14] | Potency [10]

CC[C@H](C)[C@@H](C(=O)O)n1sc2ccccc2c1=O
active: Potency [13] 30.9 µM | Potency [9] 49 µM
inactive: Potency [11] | outcome [1] | Potency [2] | Potency [17] | Potency [4] | Potency [5] | Potency [18] | Potency [6] | max response [19] -0.529% | Potency [7] | Potency [8] | Potency [14] | Potency [15]

CC(C)c1ccccc1C(C)C
inactive: Potency [20] | outcome [1] | Potency [3] | Potency [17] | Potency [4] | Potency [13] | Potency [18] | Potency [6] | Potency [7] | Potency [8] | Potency [9]

Cn1sccc1=O
active: Potency [12] 48.6 µM
inactive: Potency [2] | activity change, positive = activation [16] -14.6% and -29.4% | Potency [3] | Potency [4] | Potency [5] | Potency [18] | Potency [6] | Potency [8] | Potency [9] | Potency [14]

COCCOCCOCCOCCOC
inactive: Potency [11] | Potency [2] | Potency [3] | Potency [4] | Potency [13] | Potency [5] | Potency [18] | Potency [6] | max response [19] -6.35% | Potency [8] | Potency [9] | Potency [10] | Potency [15]

CCCOc1ccc2nc(NC(=O)OC)[nH]c2c1
inactive: outcome [1] | Potency [2] | Potency [3] | Potency [4] | Potency [13] | Potency [18] | Potency [6] | Potency [7] | Potency [8] | Potency [9] | Potency [14] | Potency [15]
active: Potency [10] 0.477 µM

CC(C)c1ccc2c(C(C)C)cc(C(C)C)c(S(=O)(=O)O)c2c1
inactive: Potency [11] | outcome [1] | Potency [3] | Potency [17] | Potency [4] | Potency [13] | Potency [18] | Potency [6] | max response [19] -12.5% | Potency [8] | Potency [9] | Potency [14] | Potency [10] | Potency [15]
